Most compounds without a hit are left out; they make up all but 12% or so of the library.
MARV entry inh: inhibitors of Marburg virus binding or cell entry. Marburg virus pseudotyped entry inhibition, cell reporter. Potency, µM (titrated, usually from 37.8 µM), usual class: inhibitors. hit rate 1.8% among 300,000; calls by dose curve; tested in HEK293 cells
LASV entry inh: inhibitors of Lassa virus binding or cell entry. Lassa virus pseudotype entry inhibition, cell reporter. Potency, µM (top dose mostly 37.9 µM), usual class: inhibitors. hit rate 1.2% among 300,000. AID 540256; calls by dose curve; tested in HEK293 cells; further: nearly all actives have a fitted effect of over 50% in size
Cycloheximide cs: counter-screen hit for Shiga toxin inhibitors, cycloheximide. max response, %. AID 2314. hit rate 12% among 300,000. cell reporter, cycloheximide protein synthesis inhibition counterscreen; in the data active means max response mostly above about 13%, no sharp cut-off; inactive means mostly below about 14%; further: read at 38.3 µM for the half of the compounds with a filed dose
Shiga toxin inh: blocks Shiga toxin action in Vero cells | AID 2315 | Vero cells, Shiga toxin protein synthesis inhibition reporter | hit rate 9.2% among 290,000 | inhibition, % at 38.7 µM; in the data active means inhibition mostly above about 28%, no sharp cut-off; inactive means mostly below about 43%
Hits are given with their value; – = inactive; ? = inconclusive; · = no result shown.

SMILES	MARV entry inh	LASV entry inh	Cycloheximide cs	Shiga toxin inh
COC(=O)N/N=C/c1cn(CCOc2cccc(OC)c2)c2ccccc12	·	·	–	–
COc1ccc(Nc2cc(Nc3ccccc3)ncn2)cc1	–	·	31.4	48.9
O=C(CSc1nnnn1C1CCCC1)c1ccc2c(c1)OCCO2	?	–	33.5	–
O=C1CCCC2=C1Sc1ccc(Cl)cc1N2	·	·	–	–
COc1cc(C(=O)Nc2nc(-c3ccc(C)cc3)cs2)ccc1OCC(=O)N1CCOCC1	–	–	–	–
Cc1cc(NC(=O)c2cc(C)on2)no1	–	–	8.4	–
O=C(NCc1ccccc1)C1=C[C@H](c2csc3ccccc23)C[C@H](OCCCCO)O1	·	·	–	–
Cc1occc1C(=O)NNC(=S)Nc1ccccc1	–	–	35	77
O=C(O)CCCc1nc2ccccc2s1	–	–	–	–
O=c1c2ccccc2cnn1CCOc1ccccc1	2.1µM	0.28µM	–	–
COc1cccc(/C=N/NC(=S)Nc2cccc(C(=O)O)c2)c1	·	·	36	95
O=C(Nc1cccc(OC(=O)c2ccco2)c1)c1ccco1	–	–	–	–
CN(C(=O)CSc1nnc(Nc2ccccc2)s1)c1c(N)n(Cc2ccccc2)c(=O)[nH]c1=O	–	–	29.3	–
Cc1ccc([N+](=O)[O-])cc1NC(=O)Nc1cccc(F)c1	·	·	–	–
COc1ccccc1C1CN=NC12CCCc1ccccc1C2=O (configuration not stated)	–	–	–	–
CC(=O)Nc1ccc(NC(=O)CN(c2ccc(C34CC5CC(CC(C5)C3)C4)cc2)S(C)(=O)=O)cc1	–	?	–	–
O=C(Nc1ccccc1)C1=C[C@@H](C2CC2)C[C@@H](OCCCCO)O1	·	·	55.4	57.9
O=[N+]([O-])c1cccc(-c2nnc(-c3ccccc3)o2)c1	?	?	45.4	67.5
Nc1nnc(SCc2ccc(F)cc2Cl)s1	–	?	31	47
CCc1cccc(C)c1NC(=S)N(Cc1cccnc1)Cc1ccco1	–	–	–	–
O=C(Nc1ccc(F)cc1F)c1ccc(-n2cccn2)c([N+](=O)[O-])c1	–	–	–	–
Brc1ccc(Sc2cnc3ccccc3n2)cc1	–	–	33.3	75.7
CC(C)[C@H](CO)N(Cc1cccc(F)c1)c1nc(Nc2cccc(Cl)c2)c2ncn(C(C)C)c2n1	·	·	–	–
c1ccc(-c2noc(-c3ccc4c(c3)OCO4)n2)cc1	?	?	63.5	108.8
CN(C)/C=N/C1=C(C#N)C(c2cccs2)c2ccc3ccccc3c2O1 (configuration not stated)	?	?	46.6	66.3
SMILES	MARV entry inh	LASV entry inh	Cycloheximide cs	Shiga toxin inh
CCOC(=O)Cn1nnnc1C(CC)N(Cc1cccs1)Cc1cc2cc(C)ccc2[nH]c1=O (configuration not stated)	15.8µM	?	–	–
Cc1cc(C)n(-c2nnc(C)n2/N=C/c2ccccc2OCc2ccccc2Cl)n1	–	?	–	–
COc1ccc(N=C2NC(=O)/C(=C/c3ccc(O)c(OC)c3)S2)cc1	?	3.66µM	–	–
O=C(NCc1ccc(Cl)cc1)c1ccc(-c2ccccc2C(F)(F)F)o1	–	5.2µM	–	–
COc1cc(NC(=O)CC2C(=O)OCCN2Cc2ccccc2)cc(OC)c1 (configuration not stated)	–	–	·	·
CC1CCN(C(=O)CSc2nnc(-c3ccccc3)o2)CC1	–	?	·	·
CCOC(=O)C1CCN(C(=O)COc2ccc3c(c2)OCO3)CC1	–	–	–	–
N=c1oc2ccc(Cl)cc2cc1C(=O)NC1CCCCCC1	·	·	–	–
CC(C)NC(=O)c1ccc(-c2ccccc2C(F)(F)F)o1	–	?	44	93
Cc1cccc2sc(N(Cc3cccnc3)C(=O)C3CCCCC3)nc12	·	–	·	·
CC1CCCN(CCCOc2ccc(Cl)cc2Br)C1 (configuration not stated)	?	–	37	103
Cc1ccc(N2C(=O)N(CC(=O)N3c4ccccc4CC3C)C(=O)C2C)cc1 (configuration not stated)	–	?	·	·
CCCc1nc2ccccc2c(C(=O)OCC(=O)Nc2cccc(S(=O)(=O)N3CCOCC3)c2)c1CC	?	18µM	–	–
COc1ccc(N2CCN(c3cnc4ccccc4n3)CC2)cc1	–	?	37	70
CCCc1ccc(S(=O)(=O)N2CCC(Oc3ccc(-n4cnnn4)cc3)CC2)cc1	–	?	·	·
O=S(=O)(Nc1ccc2c(c1)nc1n2CCN(Cc2ccccc2)C1)c1ccccc1	–	–	117	111
COc1ccc(CC(=O)Nc2nc3c(s2)CC(C)CC3)cc1 (configuration not stated)	?	–	·	·
O=C(/C=C/Nc1ccc(F)cc1)c1cccs1	11µM	?	·	·
CCOC(=O)c1c(NC(=O)c2ccc(C)cc2)sc2c1CCCCC2	·	–	·	·
O=C(Nc1ccc(Cl)c(Cl)c1)Oc1ccc(NC(=O)c2ccco2)cc1	–	–	22.0	–
COc1ccc(OC)c(NC(=O)Cn2nc3c(cc2=O)CCCC3)c1	?	–	·	·
Cn1cc(C(=O)Nc2ccccn2)c(=O)c2ccccc21	?	–	20	47
COc1ccc(COC(=O)NN=C2C[C@@H](O)[C@@H](O)[C@@H]3[C@H]4C(=O)N([C@@H](C)c5ccccc5)C(=O)[C@@H]4CC[C@H]23)cc1	–	?	·	·
CC(=O)c1ccc(OCc2cc(C(=O)N3CC[C@@H]4CCCC[C@H]4C3)no2)cc1	?	?	75	104
O=C(Nc1nc(-c2ccccc2)cs1)C1CCCO1 (configuration not stated)	–	?	38	111
SMILES	MARV entry inh	LASV entry inh	Cycloheximide cs	Shiga toxin inh
O=[N+]([O-])c1ccc(CSC2=NCCN2)cc1	·	·	–	·
O=C(Nc1scc(-c2ccc(F)cc2)c1C(=O)O)c1ccco1	?	–	56.3	91.9
COc1cccc(/C=N/NC(=O)CSc2ccccc2C)c1OC	?	?	–	–
O=C(N/N=C/c1ccccc1Cl)c1nc2ccc([N+](=O)[O-])cc2c(=O)[nH]1	·	·	–	–
Cc1ccc(CN2CCCn3nc(C(=O)NCc4ccc(N(C)C)cc4)cc3C2=O)cc1	·	–	·	·
COc1ccccc1N(C(=O)c1snc(C(N)=O)c1N)C(C(=O)NCc1ccccc1)c1ccc(C)o1 (configuration not stated)	–	?	–	–
CCc1nnc(NC(=O)CSc2nccn2Cc2ccc(F)cc2)s1	·	–	·	·
CCOc1cc(C(=S)N2CCOCC2)ccc1OC(=O)c1cc(OC)c(OC)c(OC)c1	·	·	–	–
CCOc1ccccc1NC(=O)c1ccc2[nH]c(C)c(C)c2c1	?	?	42	43
Cc1nn2c(=O)cc(COC(=O)COc3ccc(F)cc3)nc2s1	·	–	·	·
CC1CCN(c2nc3ccc(C(=O)N4CCN(Cc5ccccc5)CC4)cc3s2)CC1	–	·	52	85
Cc1ccc(-n2c(C)cc(C(=O)COC(=O)c3c(C)noc3C)c2C)cc1	?	?	39	104
O=C1/C(=C/c2cccnc2)CC/C1=C\c1cccnc1	?	–	62.9	–
CCCCn1c(NCc2ccc3c(c2)OCO3)nc2ccccc21	?	?	12	–
O=c1cc(/C=C/c2c(F)cccc2Cl)[nH]c2ccccc12	–	–	54	63
O=C(CCc1ccccc1)Nc1ccc(NC(=O)c2ccco2)cc1	–	?	–	–
CN(Cc1ccccc1)Cc1c(O)ccc2c(=O)c(-c3ccccc3)c(C(F)(F)F)oc12	–	–	·	·
O=C(NCc1cccs1)c1cnc(Cl)c(Cl)c1	–	–	30	45
